Compound activity as filed in PubChem BioAssay.
Pf growth 96h – Primary qHTS for delayed death inhibitors of the malarial parasite plastid, 96 hour incubation | 320,000 tested, 6.9% active | P. falciparum luciferase reporter growth, 96 h | Potency, µM (doses to about 28.7 µM), without a hit: at the highest dose activity change, negative = inhibition, hits mostly inhibitors; also: potency is read from the fitted curve at half-maximal effect; % is scaled to controls: 0 for no effect and ±100 for the full control effect
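Compounds incubated with erythrocytes infected by luciferase-expressing P. falciparum (2% hematocrit, 0.05% parasitemia final) for 96 hours, 37 C in 5% CO2. Growth inhibition scored as decreased luciferase luminescence.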
Shiga inhibitor – A qHTS for Small Molecule Inhibitors of Shiga Toxin; Vero cells, Shiga toxin protein synthesis inhibition reporter; inhibition, % at 38.7 µM; 290,000 tested, 9.2% active; AID 2315, 2010; in the data active = inhibition mostly above about 28%, no sharp cut-off; inactive = mostly below about 43%; also: 0% is about no effect
CHX counter – Cycloheximide Counterscreen for Small Molecule Inhibitors of Shiga Toxin; cell reporter, cycloheximide protein synthesis inhibition counterscreen; max response, %; 300,000 tested, 12% active; AID 2314, 2010; in the data active = max response mostly above about 13%, no sharp cut-off; inactive = mostly below about 14%; also: read at 38.3 µM for the half of the compounds with a filed dose; 0% is about no effect
Pf growth 48h – Primary qHTS for delayed death inhibitors of the malarial parasite plastid, 48 hour incubation | P. falciparum luciferase growth in erythrocytes, 48 h | 310,000 tested, 5.9% active | Potency, µM (titrated, usually from 28.7 µM), without a hit: top-dose activity change, negative = inhibition, hits mostly inhibitors; also: potency is read from the fitted curve at half-maximal effect; % is scaled to controls: 0 for no effect and ±100 for the full control effect
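Cell-based growth assay: transgenic P. falciparum expressing firefly luciferase, cultured in red cells within RPMI 1640 containing 0.5% w/v Albumax, 24 mM bicarbonate and gentamycin. A drop in luciferase activity indicates inhibition.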
NS1 function inh – qHTS Assay for Inhibitors of Influenza NS1 Protein Function; Potency, µM (highest dose often 46.1 µM), for the others: at the top dose activity, positive = more growth; 270,000 tested, 0.4% active; calls by dose curve; also: potency is read from the fitted curve at half-maximal effect; actives are rising curves; nearly all actives have a fitted effect of over 50% in size
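Recovery from NS1-induced slow growth read by OD600 in budding yeast switched to galactose assay medium (pH 6.0, -URA) at 1:100 dilution. Compound 23 nl per well; the matching strain lacking NS1 serves as control.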
Active calls of the source: *. The list is not random: actives were taken first. Their share in the collection is about 21%. Unless noted, calls follow the shape of the dose curve; as a rule, active = well fitted inhibition curve with a large enough effect; inconclusive = small, poorly fitted or top-dose-only effect, or another doubt; inactive = no such curve, though single readings can be large or run the other way.

Results for COc1ccc(C(=O)Nc2ccc(SC(F)F)cc2)cc1 ?
Pf growth 96h: 193%; Shiga inhibitor: 98*; CHX counter: 49*; Pf growth 48h: 313%; NS1 function inh: 5%

Results for Cc1ccc(N(C)C(=O)CCS(=O)(=O)c2cc3c(cc2Cl)NC(=O)CO3)cc1 ?
Pf growth 96h: -39%; Shiga inhibitor: 1; CHX counter: -3; Pf growth 48h: inconclusive; NS1 function inh: -5%

What do the screens show for `COc1ccc(CCNC(=O)COc2ccc3c(C)cc(=O)oc3c2)cc1OC`?
Pf growth 96h: 2.9µM*; Shiga inhibitor: -3; CHX counter: -4; Pf growth 48h: 12%; NS1 function inh: 8%

How did Cc1ccc(C(=O)N2CCCCC2)cc1NC1=C(Cl)C(=O)N(Cc2ccccc2)C1=O do in these assays?
Pf growth 96h: 5.2µM*; Pf growth 48h: 4.7µM*

What do the screens show for `O=C(N/C(=C\c1ccco1)C(=O)N1CCOCC1)c1ccccc1Cl`?
Pf growth 96h: inconclusive; Shiga inhibitor: -16; CHX counter: -5; Pf growth 48h: 10%; NS1 function inh: -10%

Results for CSc1nnnn1-c1cccc(O)c1 ?
Shiga inhibitor: -12; CHX counter: -2; Pf growth 48h: -1%; NS1 function inh: -2%

How did O=C(NCc1ccc(F)cc1)C1CCCN(c2nc3ccsc3c(=O)s2)C1 (configuration not stated) do in these assays?
Pf growth 96h: inconclusive; Shiga inhibitor: -10; CHX counter: -3; Pf growth 48h: inconclusive

Results for CCN(CC)CCN(Cc1cc2cc3c(cc2[nH]c1=O)OCO3)C(=S)NCc1ccco1 ?
Pf growth 96h: 6.6µM*; Shiga inhibitor: 3; CHX counter: 0; Pf growth 48h: -4%; NS1 function inh: 5%

What do the screens show for `COc1ccc(-c2cc3c(=O)n(CC(=O)NCCCN4CCC(Cc5ccccc5)CC4)ncn3n2)cc1`?
Pf growth 96h: -24%; Shiga inhibitor: 45*; CHX counter: 23*; Pf growth 48h: -46%; NS1 function inh: -14%

Results for COc1ccc(CN(CC(=O)NC2CCCC2)C(=O)CCC(=O)Nc2nccs2)cc1 ?
Pf growth 96h: -6%; Shiga inhibitor: 10; CHX counter: -3; Pf growth 48h: 0%; NS1 function inh: 2%

Results for CCN(Cc1ccccc1)C(=O)/C=C/c1ccccc1[N+](=O)[O-] ?
Pf growth 96h: 6%; Shiga inhibitor: 14; CHX counter: -3; Pf growth 48h: -12%; NS1 function inh: -2%

How did CCOC(=O)c1c(NC(C)=O)sc2c(OC)c(Br)ccc12 do in these assays?
Shiga inhibitor: -18; CHX counter: -3; Pf growth 48h: 9%; NS1 function inh: -9%

What do the screens show for `C/C(=N\NC(=O)c1ccc(O)cc1)c1cc2ccccc2o1`?
Pf growth 96h: inconclusive; Shiga inhibitor: 59*; CHX counter: 29*; Pf growth 48h: -15%

What do the screens show for `COc1ccccc1NC(=O)c1ccc(S(=O)(=O)N2CCC(C)CC2)cc1`?
Pf growth 96h: inconclusive; Shiga inhibitor: 5; CHX counter: 8; Pf growth 48h: inconclusive; NS1 function inh: 3%

Results for O=C1c2ccccc2C(=O)C1(CO)c1ccccc1 ?
Pf growth 96h: -11%; Shiga inhibitor: 106*; CHX counter: 34*; Pf growth 48h: 160%

What do the screens show for `O=C1N/C(=N\N=C\c2cccs2)SC1Cc1ccc(Cl)c(Cl)c1` (configuration not stated)?
Pf growth 96h: inconclusive; Shiga inhibitor: 1; CHX counter: 13; Pf growth 48h: inconclusive

How did CC(=O)N1CCN(c2ccc(NC(=O)c3ccc(C(C)(C)C)cc3)cc2)CC1 do in these assays?
Pf growth 96h: 1%; Shiga inhibitor: 45*; CHX counter: 32*; Pf growth 48h: 10µM*; NS1 function inh: 8%

How did Cc1ncc(CO)c2c1Oc1nc(-c3ccccc3)nc(SCC(=O)N(C)c3ccccc3)c1C2 do in these assays?
Pf growth 96h: 13µM*; Shiga inhibitor: 5; CHX counter: -7; Pf growth 48h: inconclusive; NS1 function inh: inconclusive

How did Cc1ccc(S(=O)(=O)Nc2ccccc2CNC2CCCCC2)cc1 do in these assays?
Pf growth 96h: -21%; Shiga inhibitor: 0; CHX counter: -3; Pf growth 48h: -24%

Results for CCCOc1ccc(-c2c(=O)n(O)c3ccccc3[n+]2[O-])cc1 ?
Pf growth 96h: 0%; CHX counter: 29*; Pf growth 48h: 31%; NS1 function inh: -63%

What do the screens show for `O=C(Nc1nc(-c2ccccn2)cs1)c1cc(Cl)ccc1[N+](=O)[O-]`?
Pf growth 96h: 2.3µM*; Shiga inhibitor: 21; CHX counter: 11; Pf growth 48h: 13µM*

What do the screens show for `O=C1CSC(c2cccnc2)N1c1ccc(Cl)cc1` (configuration not stated)?
Pf growth 96h: inconclusive; Shiga inhibitor: -10; CHX counter: 7; Pf growth 48h: 3%

How did CCc1ccccc1NC(=O)CCNC(=O)Cn1ccc2ccccc2c1=O do in these assays?
Pf growth 96h: inconclusive; Shiga inhibitor: -12; CHX counter: -5; Pf growth 48h: 26%; NS1 function inh: 9%

What do the screens show for `CCn1c2ccccc2c2cc(NC(=O)C(=O)N3CCOCC3)ccc21`?
Pf growth 96h: inconclusive; Shiga inhibitor: 86*; CHX counter: 35*; Pf growth 48h: 19%; NS1 function inh: 0%

Results for CC(C)CC(c1nnnn1Cc1ccccc1)N1CCC(C(N)=O)CC1 (configuration not stated) ?
Pf growth 96h: 157%; Shiga inhibitor: -6; CHX counter: -3; Pf growth 48h: inconclusive; NS1 function inh: -2%

Results for O=c1cc(NCc2ccccc2)nc2ccccn12 ?
Pf growth 96h: 20%; Shiga inhibitor: 38; CHX counter: 17*; Pf growth 48h: 167%; NS1 function inh: 0%

How did COCCn1cnc2c1c(=O)n(Cc1ccccc1C#N)c(=O)n2Cc1ccccc1 do in these assays?
Pf growth 96h: -14%; Shiga inhibitor: -12; CHX counter: -4; Pf growth 48h: inconclusive; NS1 function inh: inconclusive

Results for O=C(NCc1cccs1)C1CCCN1C(=O)Nc1ccccc1[N+](=O)[O-] (configuration not stated) ?
Pf growth 96h: inconclusive; Shiga inhibitor: -7; CHX counter: -2; Pf growth 48h: 23%; NS1 function inh: 13%

How did CCN1CCOC(CC(=O)Nc2ccc([N+](=O)[O-])cc2)C1=O (configuration not stated) do in these assays?
Pf growth 96h: 57%; Shiga inhibitor: -4; CHX counter: 1; Pf growth 48h: 60%; NS1 function inh: -73%

How did O=C(NC1(O)C(=O)c2ccccc2C1=O)c1c(Cl)cccc1Cl do in these assays?
Pf growth 96h: 33%; Shiga inhibitor: -6; CHX counter: -4; Pf growth 48h: 2.9µM*; NS1 function inh: -51%

What do the screens show for `Cc1ccsc1CCNC(=O)C1CCC(=O)N(CCc2cccc(F)c2)C1` (configuration not stated)?
Pf growth 96h: inconclusive; Shiga inhibitor: 120*; CHX counter: 46*; Pf growth 48h: 18%; NS1 function inh: -15%
